Results as given in the supplement of paper PMC6555819.

What was measured:
Test in all cases: PBM binding z-score (relative to random genomic background probes); higher = stronger binding; sequences stand for … in GC…GCGATTGACAGCGTAGAATGAAGG
[1] = tested on: FXR:RXRa (NR concentration 270 nM, RXRa partner concentration 90 nM)
Procedure, shortened: (§1)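 Binding z-scores take random background probes as their reference. They come from custom Agilent 4×180K protein-binding microarrays incubated 1 h with ligand-free nuclear receptor dimers, with antibodies against each partner (one per run) detecting binding. Scanned fluorescence was regression-normalized.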

[2] = tested on: LXRa:RXRa (NR concentration 270 nM, RXRa partner concentration 90 nM)
Procedure, shortened: as §1

[3] = tested on: LXRa homodimer (NR concentration 270 nM)
Procedure, shortened: as §1

[4] = tested on: LXRb:RXRa (NR concentration 270 nM, RXRa partner concentration 90 nM)
Procedure, shortened: as §1

[5] = tested on: LXRb homodimer (NR concentration 270 nM)
Procedure, shortened: as §1

[6] = tested on: PPARa:RXRa (NR concentration 270 nM, RXRa partner concentration 90 nM)
Procedure, shortened: as §1

[7] = tested on: PPARg:RXRa (NR concentration 180 nM, RXRa partner concentration 90 nM)
Procedure, shortened: as §1

[8] = tested on: PPARg:RXRa 270nM:90nM, anti-RXR (NR concentration 270 nM, RXRa partner concentration 90 nM)
Procedure, shortened: as §1

[9] = tested on: PPARg:RXRa 30nM:10nM, anti-RXR (NR concentration 30 nM, RXRa partner concentration 10 nM)
Procedure, shortened: as §1

[10] = tested on: PPARg:RXRa 90nM:30nM, anti-RXR (NR concentration 90 nM, RXRa partner concentration 30 nM)
Procedure, shortened: as §1

[11] = tested on: PPARg:RXRa DBDmut IVT, anti-RXR (DBD mutation: RXRa K156A/R161A, NR concentration 270 nM, RXRa partner concentration 90 nM)
Procedure, shortened: as §1

[12] = tested on: PPARg:RXRa IVT, anti-PPARg (NR concentration 270 nM, RXRa partner concentration 90 nM)
Procedure, shortened: as §1

[13] = tested on: PPARg DBDmut:RXRa IVT, anti-PPARg (DBD mutation: PPARg1 K132A/R137A, NR concentration 270 nM, RXRa partner concentration 90 nM)
Procedure, shortened: as §1

[14] = tested on: PPARg DBDmut IVT, anti-PPARg (DBD mutation: PPARg1 K132A/R137A, NR concentration 270 nM)
Procedure, shortened: as §1

[15] = tested on: PPARg homodimer (NR concentration 180 nM)
Procedure, shortened: as §1

[16] = tested on: PXR:RXRa (NR concentration 270 nM, RXRa partner concentration 90 nM)
Procedure, shortened: as §1

[17] = tested on: PXR homodimer (NR concentration 270 nM)
Procedure, shortened: as §1

[18] = tested on: RARa:RXR (NR concentration 270 nM, RXRa partner concentration 90 nM)
Procedure, shortened: as §1

[19] = tested on: RARa homodimer (NR concentration 270 nM)
Procedure, shortened: as §1

[20] = tested on: RARb:RXRa (NR concentration 270 nM, RXRa partner concentration 90 nM)
Procedure, shortened: as §1

Sequence	PBM binding z-score [1]	PBM binding z-score [2]	PBM binding z-score [3]	PBM binding z-score [4]	PBM binding z-score [5]	PBM binding z-score [6]	PBM binding z-score [7]	PBM binding z-score [8]	PBM binding z-score [9]	PBM binding z-score [10]	PBM binding z-score [11]	PBM binding z-score [12]	PBM binding z-score [13]	PBM binding z-score [14]	PBM binding z-score [15]	PBM binding z-score [16]	PBM binding z-score [17]	PBM binding z-score [18]	PBM binding z-score [19]	PBM binding z-score [20]
GCTATGAGTTGAAAGGGCAACCGAATGATTCTCG	1.13	1.19	-0.0384	1.24	-0.412	3.11	2.75	3.86	1.58	3.23	0.245	0.754	0.0157	-0.588	0.982	1.62	-0.0077	2.66	0.195	2.45
ATCTCTAGGTAATAAGTTCAGTGAAAGAGAGGAC	0.945	1.09	0.832	0.701	1.15	1.51	1.69	2.39	1.36	2.07	2.07	2.06	1.58	1.43	1.52	1.7	2.13	0.943	1.54	1.83
ACAGGCAGGTGAGTGAAGGTAACTCAGCTGGACG	0.139	-0.0924	-0.455	-0.499	-0.66	0.119	0.199	-0.206	-0.505	-0.636	0.549	0.264	-0.867	-0.655	-0.302	-0.384	-0.354	-0.019	-0.662	0.283
TCATATAGGTAAAAGGTGAAAGACGGTGTGGTAA	2.04	2.03	0.309	2.05	0.213	5.1	9.86	8.73	9.9	10.6	5.58	5.42	1.69	1.75	3.5	1.66	0.734	3.13	1.65	1.91
GGACCGAGGGCAAGTTGATAGCAGAGTTTGATGG	0.721	0.322	-0.497	0.0428	-0.812	0.868	0.401	0.00699	-0.601	-0.0881	0.956	0.614	-1.14	-1.16	0.433	0.556	0.539	0.315	-0.39	2.6
GCTTGTAGATCAAGGTTAAGACAGACTAAGCTAA	0.188	0.807	-0.318	0.486	-0.279	1.61	1.25	2.16	0.803	1.8	1.75	1.34	0.667	-0.149	0.0438	0.721	-0.263	0.922	-0.104	0.893
CGGACTGGGGCATAAGGTTACCATAAGCCAGCCC	0.339	2.09	-0.514	1.11	-0.487	2.78	4.19	4.81	2.94	4.56	4.08	5.2	1.2	1.32	1.19	0.635	-0.0559	1.48	-0.515	1.78
CCGTGTAGGTTATGGGGCATTCAGGCAACGGTGA	0.503	0.731	0.151	0.984	0.31	2.13	2.03	3.57	1.74	3.16	2.12	2.67	-1.11	-0.904	1.42	0.0818	-0.178	0.761	0.31	1.33
AGAACGAGGGCAATGAGTTGATAGCACGGGTGGC	0.227	0.258	-0.336	-0.187	-0.464	1.14	1.4	0.948	0.0396	0.43	3.48	2.48	0.306	0.0167	0.0111	1.54	2.95	0.443	0.212	2.04
ATCGAAAGATCGAAGGTGAGTATACCCACCCGAA	0.128	-0.167	-0.351	-0.103	-0.379	0.477	0.73	0.539	0.2	0.266	-0.781	0.354	-0.115	-0.0294	-0.0886	0.0692	-0.598	0.121	0.67	0.215
CCTTACGGGTCACAGACAGGTTATAGCATTTGGA	5.55	4.19	0.611	3.84	0.0624	5.36	5.74	5.16	2.14	3.99	3.72	4.63	1.16	0.89	2.76	3.87	0.387	4.91	0.967	4.01
ATATGTAGGTTGCATCCGGGTCATTCAGGCTATG	1.21	1.43	0.122	1.29	-0.0904	2.76	1.97	1.68	0.362	1.36	4.33	3.93	1.47	0.927	0.466	2.76	1.85	2.73	0.0936	1.4
TTACCAAGGTGAAGGTCGTCGATCCCTCTGTAGA	1.32	1.01	-0.48	1.09	-0.788	2.6	3.62	4.16	2.47	4.28	1.94	3.33	0.0568	0.108	0.887	1.24	-0.288	1.64	-0.604	2.36
TCGAGTAAGTTAGGGGCATTCAGAATGGCGTCGA	0.474	0.581	-0.298	0.52	-1.13	0.686	-0.191	0.338	1.03	0.613	0.867	-0.26	-1.43	-0.704	0.141	0.512	0.0747	0.66	-0.608	0.456
AATACAGGGTCATCGTAGGCCAGAGCACGCACAG	7.49	6.27	2.28	4.72	1.31	5.79	6.53	6.08	3.29	4.98	2.92	4.29	2.99	0.869	3.33	4.96	0.778	5.48	0.827	4.21
TCAAGTTGGTCAAAGGTCACACACTCGAAATGCG	6.18	5.75	3.72	5.56	1.33	6.41	11.2	9.6	10	10.6	3.5	6.22	1.33	1.21	5.18	5.91	1.87	7.41	2.74	5.12
CAGACTAGGTCAGGGCCAGTATAGGAGGAACGTT	1.14	0.664	-0.52	0.152	-0.575	2.57	3.84	3.65	1.04	2.5	5.95	6.11	0.269	0.382	0.388	0.0784	-0.249	0.723	-0.255	3.12
AATACAGGGTTATCGTAGGCCAGAGTACGCACAG	1.75	5.85	0.204	2.68	0.3	2.55	1.75	1.35	0.668	0.954	0.539	1.12	0.626	0.739	0.97	1.59	-0.0696	1.79	0.276	1.3
TCGAGTAAGTTAGTCGGGGCATTCAGCCAACATA	-1.52	-0.541	-0.717	-0.128	-0.869	0.00256	-0.588	0.158	0.928	0.486	0.848	-0.156	-0.534	-0.684	-0.634	-0.346	-0.239	-0.154	-0.863	-0.272
